aSyn UTR act = Activators via SNCA 5'UTR binding, MLPCN. alpha-synuclein 5'UTR reporter, activators screen. hit rate 7.1% among 300,000. activity score, % (tested at 7.5 µM), hits read low. AID 1814; in the data active = activity score below about -60%
An asterisk follows results filed as active. A selection follows.

SMILES	aSyn UTR act
CCN(CC)c1ccc(/C=N/NC(=O)Nc2ccccc2)cc1	-150*
COc1ccccc1-c1nn2c(-c3ccco3)nnc2s1	-196*
CCCc1ccc(OC(=O)c2ccc(O)cc2Cl)cc1	-63*
O=C(Nc1ncccc1Cl)c1ccc2c(c1)OCCO2	-119*
COc1ccccc1-n1cnc(N)c1C(=O)c1ccccc1	-153*
Cc1ccc2sc(-c3ccc(NC(=O)/C=C\C(=O)O)cc3)nc2c1	-96*
COc1ccc(Nc2nc(-c3cccnc3)cs2)c(OC)c1	-175*
O=C(Nc1ccc2nc(-c3ccco3)[nH]c2c1)c1cccs1	-190*
CCOC(=O)C1=C(COC(=O)/C=C/c2ccccc2Cl)NC(=O)NC1C (stereo not given)	-70*
O=C(N/N=C/c1ccc([N+](=O)[O-])s1)c1ccccc1	68
CC(/C=C/c1ccccc1)=N\Nc1nc(C)cc(C)n1	-96*
CCOc1cc(/C=C\[N+](=O)[O-])ccc1OCC(=O)Nc1ccccc1C	-80*
Cc1ccc(NCc2nc3ccccc3n2C)cc1	-111*
CC1CCC(NC(=O)Cn2cc3c(n2)CCCC3)CC1 (stereo not given)	-157*
CC(C)OC(=O)c1ccc(NC(=O)c2ccccc2)cc1	-78*
Cc1cccc(NC(=O)Nc2ccc3c(c2)N(C)C(=O)CS3)n1	-83*
CC(Oc1ccc(Cl)cc1Cl)c1nc(-c2ccccn2)no1 (stereo not given)	-129*
Cc1oc2cc(O)ccc2c(=O)c1-c1cnn(-c2ccccc2)c1	-77*
O=C(Cc1ccccc1)Nc1ccc(-c2nnc(-c3ccco3)o2)cc1	-77*
O=C(COc1ccc(Cl)cc1Cl)c1ccc[nH]1	-94*
COc1ccc(Cc2nc(-c3cccs3)no2)cc1	-115*
O=C(c1cc(-c2ccc(Br)cc2)on1)N1CCCC1	-109*
CC(=O)N(c1nnc(-c2ccc(C)cc2)s1)C1CCCC1	-83*
Clc1ccccc1OCCCOc1cccc2cccnc12	-118*
C/C(N)=C(/C#N)C(=O)COC(=O)c1cc2c(s1)CCC(C)C2 (stereo not given)	-73*
SMILES	aSyn UTR act
CCN(CC)CCNC(=O)c1nn(-c2ccc(C)cc2)c(=O)c2c1c1ccccc1n2C	-64*
CN(C#N)c1nc(Cl)nc(Nc2cccc(Cl)c2)n1	-66*
CCN(CC1CCCO1)C(=O)c1cc(COc2cc(C)c(Cl)c(C)c2)on1 (stereo not given)	-129*
COCCn1c(C)cc(C(=O)COC(=O)c2ccc([N+](=O)[O-])o2)c1C	-90*
COc1ccc(C(=O)Nc2ccc3[nH]ccc3c2)cc1OC	-134*
Cc1ccc2c(CNCc3ccco3)cc(=O)oc2c1	-65*
O=[N+]([O-])c1ccc(O)c(C=Nc2ccc3c(c2)OCO3)c1	-86*
CCC(C)/C(C)=N/NC(=O)c1ccc(CSc2nc3ccccc3s2)cc1 (stereo not given)	-156*
COc1ccc(-n2nc3cc(C)c(NC(=S)NC(=O)c4ccccc4C)cc3n2)cc1	-173*
O=C(CCCc1cccs1)Nc1nc2c(s1)CCCC2	-171*
COc1cc(OC)cc(C(=O)NCC(=O)OCc2nc3ccccc3s2)c1	-184*
CCOc1ccc(NC(=O)c2ccc(OC)cc2)cc1	-114*
COc1ccc(-n2ncc3c(N4CCCCC4)ncnc32)cc1	101
O=[N+]([O-])c1cccc2ccc(/C=C/c3ccc(C(F)(F)F)cc3)nc12	-94*
CC(=O)Nc1ncnc2c1c(-c1ccc(Cl)cc1)nn2C(C)(C)C	53
CCc1ccc(C(=O)c2cncc(Br)c2)cc1	-63*
COc1cc(C(=O)Nc2nc3ccc(C)cc3s2)ccc1OCc1c(C)noc1C	-99*
Cc1nc(NC(=O)c2ccccc2)sc1-c1csc(Nc2ccc(F)cc2)n1	-94*
O=C(CCCOc1ccccc1)N1CCCc2ccccc21	-73*
COc1ccc(OC)c(NS(=O)(=O)c2ccc(N3CCCC3=O)cc2)c1	111
Cc1ccc(Nc2n[nH]c(C)c2[N+](=O)[O-])c(C)c1	-66*
O=C(N/N=C/c1ccc(Cl)cc1)c1sccc1OCc1ccc(F)cc1	73
Cc1nc(SCC(=O)c2cccs2)c2oc3ccccc3c2n1	-134*
CC1(C)Cc2nc3oc4c(=S)nc[nH]c4c3cc2CO1	-64*
O=C(O)C(=O)/C(=C\c1cccc(Cl)c1)c1ccc2ccccc2n1	-80*
SMILES	aSyn UTR act
C=CCc1cccc(/C=N/NC(=O)CNc2ccccc2)c1O	74
Cc1ccc(Nc2nc(CSc3nnc(-c4ccccc4)n3C)cs2)cc1	-68*
CC(=O)Nc1ccc(Nc2nc(C)c([N+](=O)[O-])c(N(C)c3ccccc3)n2)cc1	86
Cc1ccc(NC(=O)c2oc3ccccc3c2NC(=O)C2CCCO2)cc1C (stereo not given)	-169*
CSc1nsc(SCC(=O)Nc2ccc(OC(C)=O)cc2)n1	-124*
Clc1ccc(N=NN2CCOCC2)cc1	-70*
CCN(CC(=O)Nc1ccc2c(c1)OCCO2)C(=O)/C=C/c1cccc(OC)c1OC	-93*
CN(C)c1ccc(-c2nc3cc(N)ccc3o2)cc1	93
CCOc1ccc(NC(=O)c2cccs2)c([N+](=O)[O-])c1	-219*
